From PubChem BioAssay (NCATS)
The source made the active and inactive calls. Calls follow the shape of the dose curve; as a rule, active = well fitted curve in the direction sought with a large enough effect; inactive = no such curve, though single readings can be large or run the other way.

biological target: Alpha-galactosidase (Coffea arabica) (UniProt Q42656); experiment: Counterscreen for Glucocerebrosidase Inhibitors: qHTS Assay for Coffee Bean alpha-Galactosidase at pH 5.9 (AID 998); conditions: coffee bean alpha-galactosidase enzyme assay; series mostly up to 76.9 µM
Sequence (Q42656 whole entry, looked up): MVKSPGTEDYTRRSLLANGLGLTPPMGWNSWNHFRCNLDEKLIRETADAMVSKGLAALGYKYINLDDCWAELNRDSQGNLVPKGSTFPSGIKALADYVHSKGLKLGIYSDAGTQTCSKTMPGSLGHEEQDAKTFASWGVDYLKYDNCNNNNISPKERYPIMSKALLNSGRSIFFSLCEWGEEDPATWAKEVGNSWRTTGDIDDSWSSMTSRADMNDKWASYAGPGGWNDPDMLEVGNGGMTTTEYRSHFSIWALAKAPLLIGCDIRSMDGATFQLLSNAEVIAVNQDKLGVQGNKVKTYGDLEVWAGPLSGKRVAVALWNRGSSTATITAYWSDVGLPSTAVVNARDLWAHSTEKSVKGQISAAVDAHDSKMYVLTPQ
Source text: NIH Chemical Genomics Center [NCGC]
NIH Molecular Libraries Screening Centers Network [MLSCN]
PI Name: Zheng, Wei [NIH]
Alpha-galactosidase is a homodimeric glycoprotein that hydrolyzes the terminal alpha-galactosyl moieties from glycolipids and glycoproteins. Deficiency of this enzyme results in Fabry Disease with progressive accumulation of globotriaosylceramide and other glycosphingolipids in vascular endothelial cells that causes renal failure, myocardial infarction and stroke, and premature death in patients. It has reported that the improper folding and trafficking of alpha-galactosidase resulted from the genetic mutations may account for a significant numbers of Fabry patients. […] We optimized this coffee bean alpha-galactosidase assay in 1536-well plate format as a counter-screen assay for identifying the selective small molecule inhibitors of other lysosomal enzymes.
NCGC Assay Protocol Summary:
This is a fluorogenic enzyme assay with 4-Methylumbelliferyl alpha-D-galactopyranoside as the substrate and green coffee bean […] (from Sigma-Aldrich) as the enzyme preparation. Upon the hydrolysis of this fluorogenic substrate, the resulting product, […]. 4-Methyllumbelliferone, can be excited at 365 nm and emits at 440 nm which can be detected by a standard fluorescence plate reader. Data were normalized to the controls for basal activity (without enzyme) and 100% activity (with enzyme). In the AC50 values were determined from concentration-response data modeled with the standard Hill equation.
Assay buffer: 50 mM citric acid, 0.005% Tween-20, pH 5.9. (pH 5.9 is an optimal condition for this enzyme assay.)
1536-well assay protocol for the coffee bean alpha-galactosidase:
(1) Add 2 ul/well of enzyme (2 nM final)
(2) Add 23 nL compounds in DMSO solution. The final titration was 0.7 nM to 77 uM.
(3) Add 1 ul of substrate (80 uM final)
(4) Incubate at room temperature for 20 min.
(5) Add 2 ul stop solution (1M NaOH and 1M Glycine mixture, pH 10)
(6) Detect the assay plate in a ViewLux plate reader (PerkinElmer) with Ex=365 nm and Em=440nm.
Keywords: Alpha-galactosidase, Fabry Disease, pharmacological chaperone, chaperone therapy, high throughput screening, alpha-galactosidase inhibitor, MLSMR, MLSCN, NIH Roadmap, qHTS and NCGC

Compound	outcome
Oc1ccc2c3c1O[C@@H]1c4[nH]c5c(c4C[C@@]4(O)[C@@H](C2)N(CC2CC2)CC[C@]314)C[C@]1(O)[C@@H]2Cc3ccc(O)c4c3[C@@]1(CCN2CC1CC1)[C@H]5O4	inactive
C[C@@]12CC[C@H]3[C@@H](CC=C4C[C@H](OS(=O)(=O)O)CC[C@]43C)[C@H]1CCC2=O	inactive
COc1cc([C@@H](O)CN)ccc1O	inactive
CC(C)C[C@H](NP(=O)(O)O[C@@H]1O[C@@H](C)[C@@H](O)[C@@H](O)[C@H]1O)C(=O)N[C@@H](Cc1c[nH]c2ccccc12)C(=O)O	inactive
C[Se]C[C@@H](N)C(=O)O	inactive
COc1cc(C[C@H](C)N)c(OC)cc1I	inactive
O=C(O)[C@H]1[C@H](C(=O)O)[C@H]2CC[C@@H]1O2	inactive
COc1ccc2c(c1O)-c1cccc3c1[C@H](C2)N(C)CC3	inactive
CC(=O)c1c(O)c(C)c(O)c(Cc2c(O)c3c(c(C(=O)/C=C\c4ccccc4)c2O)OC(C)(C)C=C3)c1O	inactive
C[C@@H]1O[C@H]1P(=O)(O)O	inactive
C#CCN[C@@H](C)Cc1ccccc1	inactive
CC(=O)OCC1=C(C(=O)[O-])N2C(=O)[C@@H](NC(=O)CCC[C@@H](N)C(=O)[O-])[C@@H]2SC1.[Zn+2]	inactive
C[N+]1(C)CCc2cc3c(cc2[C@@H]1[C@@H]1OC(=O)c2c1ccc1c2OCO1)OCO3	inactive
C[N+]1(C)C2CC(OC(=O)C(CO)c3ccccc3)CC1[C@@H]1O[C@H]21 (some centres undefined)	inactive
CC(=O)[C@@H]1CC[C@H]2[C@H]3CC[C@H]4C[C@@H](O)CC[C@]4(C)[C@@H]3CC[C@]12C	inactive
COc1ccc2c3c1O[C@@H]1C(=O)CC[C@@]4(O)[C@@H](C2)N(CC2CC2)CC[C@]314	inactive
C[C@]12CC[C@H](O)CC1=CC[C@@H]1[C@H]2CC[C@]2(C)C(=O)CC[C@H]12	inactive
N[C@H](Cn1ccc(=O)[nH]c1=O)C(=O)O	inactive
CCCN1CC[C@@H]2c3cc(O)ccc3CC[C@H]21	inactive
COC(=O)[C@H](N)CCCN=C(N)N[N+](=O)[O-]	inactive

Compound	outcome
NC[C@H](O)c1cc(O)c(O)cc1F	inactive
CN1C[C@@H](CS(=O)(=O)N(C)C)C[C@H]2c3cccc4c3c(cn4C)C[C@@H]21	inactive
C[C@@H](Cc1ccc(O)cc1)NC[C@@H](O)c1cc(O)cc(O)c1	inactive
CCn1cnc2c(Nc3cccc(Cl)c3)nc(N[C@@H]3CCCC[C@H]3N)nc21	inactive
N[C@H](CCl)C(=O)O	inactive
CCN(CC)c1ncnc2c1ncn2[C@@H]1O[C@@H](COP(=O)(O)OP(=O)(O)C(Br)(Br)P(=O)(O)O)[C@H](O)[C@@H]1O	inactive
NC(=O)CN1C[C@@H](O)CC1=O	inactive
Nc1ncnc2c1ncn2[C@@H]1O[C@@H](COP(=O)(O)CP(=O)(O)OP(=O)(O)O)[C@H](O)[C@@H]1O	inactive
C=CCN1CC[C@]23c4c5ccc(O)c4O[C@@H]2/C(=N/NC(=O)c2ccccc2)CC[C@@]3(O)[C@H]1C5	inactive
N[C@H](Cc1ccc(N(CCCl)CCCl)cc1)C(=O)O	inactive
CCNC(=O)[C@@H]1O[C@@H](n2cnc3c(N)ncnc32)[C@@H](O)[C@H]1O	inactive
C[C@@]12CC[C@H]3[C@@H](CCC4=C(O)C(=O)CC[C@]43C)[C@H]1CCC2=O	inactive
O=C(O)[C@H]1CCN1	inactive
C[C@@H]1Cc2cc3c(cc2C(c2ccc(N)cc2)=NN1)OCO3	inactive
C[C@]12CC[C@H](O)C[C@@H]1CC[C@H]1[C@H]2CC[C@]2(C)[C@H](C(=O)CO)CC[C@@H]12	inactive
COc1ccc2c(c1)[C@]13CCCC[C@@H]1[C@H](C2)NCC3	inactive
CO[C@@H]1CC=C2CCN3CCC4=C(CC(=O)OC4)[C@]23C1	inactive
CC(C)N[C@@H](C)Cc1ccc(I)cc1	inactive
C[C@@]12CC[C@H]3[C@@H](CC[C@@H]4C[C@H](O)CC[C@]43C)[C@H]1CC[C@H]2O	inactive
